Reference: PubChem BioAssay (EPA / NIEHS)
Active and inactive are the calls of the source. Rule for the calls: active = hit-call score of the fitted dose curve at least 0.9, where 1 is the maximum; inactive = score below 0.9.

Columns and labels:
Conditions in all cases: mRNA level, 48 h; actives raise or lower the signal
[1] = read-out: Cytochrome P450 4A22 (Homo sapiens) (UniProt Q5TCH4); assay: LTEA_HepaRG_CYP4A22: Life Technologies and Expression Analysis (LTEA) Assay for Cytochrome P450 4A22 (CYP4A22) using HepaRG (AID 2283495)
How it was run: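 Cryopreserved HepaRG cells, plated and cultured 48 h, then switched to serum-free induction medium and treated 48 h (duplicates, up to 100 uM, half-log steps, 0.5% DMSO). Expression change of CYP4A22 was fitted bidirectionally against vehicle.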

[2] = read-out: Cytochrome P450 7A1 (Homo sapiens) (UniProt P22680); assay: LTEA_HepaRG_CYP7A1: Life Technologies and Expression Analysis (LTEA) Assay for Cytochrome P450 7A1 (CYP7A1) using HepaRG (AID 2283496)
How it was run: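 Gene expression endpoint in human HepaRG liver cells treated for 48 h with test chemicals (up to 100 uM, 0.5% DMSO). Values come from bidirectional concentration-response fitting versus DMSO.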

[3] = read-out: Glutathione S-Transferase (GSTA2), GSTA2 (gene 2939); assay: LTEA_HepaRG_GSTA2: Life Technologies and Expression Analysis (LTEA) Assay for Glutathione S-Transferase (GSTA2) using HepaRG (AID 2283497)
How it was run: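 HepaRG, 48 h dosing, 8-pt half-log CRC from 100 uM, 0.5% DMSO vehicle, n=2; RNA → Fluidigm TaqMan qRT-PCR; GSTA2 vs ACTB/GAPDH/POLR2A; gain/loss fit vs DMSO.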

[4] = read-out: Glutamate-cysteine ligase catalytic (GCLC), GCLC (gene 2729); assay: LTEA_HepaRG_GCLC: Life Technologies and Expression Analysis (LTEA) Assay for Glutamate-cysteine ligase catalytic (GCLC) using HepaRG (AID 2283498)
How it was run: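 Read-out is GCLC transcript level by Fluidigm-based TaqMan qRT-PCR, normalized to three housekeeping genes and fitted in both directions relative to 0.5% DMSO. Human HepaRG cells received chemicals for 48 h, up to 100 uM.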

[5] = read-out: growth arrest and DNA damage 45 (GADD45G), GADD45G (gene 10912); assay: LTEA_HepaRG_GADD45G: Life Technologies and Expression Analysis (LTEA) Assay for growth arrest and DNA damage 45 (GADD45G) using HepaRG (AID 2283499)
How it was run: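 Human hepatic HepaRG line treated 48 h with chemicals (eight concentrations, half-log steps from 100 uM); transcript induction or repression of GADD45G scored by qRT-PCR versus DMSO vehicle.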

[6] = read-out: Glutamate-cysteine ligase regulatory (GCLM), GCLM (gene 2730); assay: LTEA_HepaRG_GCLM: Life Technologies and Expression Analysis (LTEA) Assay for Glutamate-cysteine ligase regulatory (GCLM) using HepaRG (AID 2283500)
How it was run: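 Human liver HepaRG cultures receive test chemicals for 48 hours at up to 100 uM in 0.5% DMSO. GCLM expression is measured by qRT-PCR and analysed for increases or decreases against vehicle.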

[7] = read-out: Glutathione S-transferase M3 (GSTM3), GSTM3 (gene 2947); assay: LTEA_HepaRG_GSTM3: Life Technologies and Expression Analysis (LTEA) Assay for Glutathione S-transferase M3 (GSTM3) using HepaRG (AID 2283501)
How it was run: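 Changes in GSTM3 expression, an oxidative-stress marker, were scored by bidirectional curve fitting against 0.5% DMSO vehicle. Human HepaRG cultures received chemicals for 48 h in duplicate, highest concentration 100 uM with half-log dilutions.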

[8] = read-out: Heat shock 70 kDa protein 1 (HSPA1A), gene 3303; assay: LTEA_HepaRG_HSPA1A: Life Technologies and Expression Analysis (LTEA) Assay for Heat shock 70 kDa protein 1 (HSPA1A) using HepaRG (AID 2283502)
How it was run: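 HSPA1A induction in human HepaRG liver cells is measured after 48 h of chemical treatment (100 uM maximum, 0.5% DMSO vehicle). Expression comes from qRT-PCR normalized to endogenous controls.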

[9] = read-out: Hypoxia-inducible factor 1-alpha (Homo sapiens) (UniProt Q16665); assay: LTEA_HepaRG_HIF1A: Life Technologies and Expression Analysis (LTEA) Assay for Hypoxia-inducible factor 1 (HIF1A) Trancription factor using HepaRG (AID 2283503);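 note: HIF1A transcript by TaqMan qRT-PCR normalized to ACTB GAPDH and POLR2A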
How it was run: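 HepaRG, 48 h exposure, 8-pt half-log series from 100 uM, 0.5% DMSO vehicle, duplicates. Readout: HIF1A transcript by qRT-PCR (Fluidigm array), housekeeping-normalised. Bidirectional curve fit vs DMSO baseline.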

[10] = read-out: 3-Hydroxy-3-Methylglutaryl-CoA Synthase 2 (HMGCS2), HMGCS2 (gene 3158); assay: LTEA_HepaRG_HMGCS2: Life Technologies and Expression Analysis (LTEA) Assay for 3-Hydroxy-3-Methylglutaryl-CoA Synthase 2 (HMGCS2) using HepaRG (AID 2283504)
How it was run: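 Expression of HMGCS2 in human HepaRG liver cells is measured by qRT-PCR 48 h after dosing (highest 100 uM, half-log series, 0.5% DMSO). Values come from bidirectional concentration-response fitting with DMSO as baseline.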

HGF (gene 3082) = assay: LTEA_HepaRG_HGF: Life Technologies and Expression Analysis (LTEA) Assay for Hepatocyte Growth Facto (HGF) using HepaRG (AID 2283505)
How it was run: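 Gain or loss of HGF mRNA in human HepaRG liver cells after 48 h chemical exposure; eight concentrations up to 100 uM with 0.5% DMSO vehicle, quantified by TaqMan qRT-PCR.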

[11] = read-out: Insulin Like Growth Factor 1 (IGF1), IGF1 (gene 3479); assay: LTEA_HepaRG_IGF1: Life Technologies and Expression Analysis (LTEA) Assay for Insulin Like Growth Factor 1 (IGF1) using HepaRG (AID 2283506)
How it was run: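 Using human HepaRG liver cells, IGF1 transcript induction or suppression is measured 48 h after dosing across eight concentrations capped at 100 uM. Values derive from bidirectional concentration-response fitting with DMSO as baseline.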

[12] = read-out: Intercellular Adhesion Molecule 1 (ICAM1), ICAM1 (gene 3383); assay: LTEA_HepaRG_ICAM1: Life Technologies and Expression Analysis (LTEA) Assay for Intercellular Adhesion Molecule 1 (ICAM1) using HepaRG (AID 2283507)
How it was run: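 Gain or loss of transcript in HepaRG hepatic cells is quantified by qRT-PCR after 48 h chemical exposure (up to 100 uM, half-log steps), with DMSO as baseline.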

[13] = read-out: Insulin-like growth factor-binding protein 1 (IGFBP1), IGFBP1 (gene 3484); assay: LTEA_HepaRG_IGFBP1: Life Technologies and Expression Analysis (LTEA) Assay for Insulin-like growth factor-binding protein 1 (IGFBP1) using HepaRG (AID 2283508)
How it was run: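 mRNA induction or loss was quantified by qRT-PCR after 48 h chemical exposure of human HepaRG cells, with 0.5% DMSO as vehicle and baseline. Concentration-response over eight points up to 100 uM.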

[14] = read-out: Interleukin 6 (IL6), IL6 (gene 3569); assay: LTEA_HepaRG_IL6: Life Technologies and Expression Analysis (LTEA) Assay for Interleukin 6 (IL6) using HepaRG (AID 2283509)
How it was run: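 HepaRG, ~100,000 cells/well, 48 h pre-culture; serum-free induction medium; cmpd 8-pt half-log from 100 uM, 0.5% DMSO, duplicate, 48 h. Lysis in RLT, TaqMan qRT-PCR; gain or loss vs DMSO.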

[15] = read-out: Interleukin 6 Receptor (IL6R), IL6R (gene 3570); assay: LTEA_HepaRG_IL6R: Life Technologies and Expression Analysis (LTEA) Assay for Interleukin 6 Receptor (IL6R) using HepaRG (AID 2283510);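 for AC50: differentiated human HepaRG liver cells in serum-free induction medium; TaqMan qRT-PCR signal normalized to ACTB GAPDH and POLR2A housekeeping genes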
How it was run: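 Concentration-response in human liver HepaRG cells: eight concentrations from 100 uM downward by half-logs, 48 h exposure, 0.5% DMSO vehicle. IL6R mRNA change measured by qRT-PCR and fitted in both directions relative to vehicle.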

[16] = read-out: Potassium channel subfamily K member 1 (KCNK1), KCNK1 (gene 3775); assay: LTEA_HepaRG_KCNK1: Life Technologies and Expression Analysis (LTEA) Assay for Potassium channel subfamily K member 1 (KCNK1) using HepaRG (AID 2283511)
How it was run: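 Gain or loss of KCNK1 mRNA is the read-out, quantified by qRT-PCR against three housekeeping genes after 48 h chemical treatment of human HepaRG liver cells. Concentrations ran from 100 uM downward in half-log steps, vehicle 0.5% DMSO.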

[17] = read-out: Keratin 19 (KRT19), KRT19 (gene 3880); assay: LTEA_HepaRG_KRT19: Life Technologies and Expression Analysis (LTEA) Assay for Keratin 19 (KRT19) using HepaRG (AID 2283512)
How it was run: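 Gene-expression endpoint in the human liver line HepaRG after 48 h exposure to up to 100 uM test chemical with 0.5% DMSO vehicle; KRT19 mRNA by qRT-PCR, analyzed bidirectionally versus DMSO.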

[18] = read-out: JUN Transcription Factor, JUN (gene 3725); assay: LTEA_HepaRG_JUN: Life Technologies and Expression Analysis (LTEA) Assay for JUN Transcription Factor using HepaRG (AID 2283513)
How it was run: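 Human HepaRG liver cells receive test chemicals in 0.5% DMSO for 48 h across an eight-point range topping at 100 uM. Expression changes in JUN are scored in both directions against the DMSO vehicle.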

[19] = read-out: Lipase C (LIPC), LIPC (gene 3990); assay: LTEA_HepaRG_LIPC: Life Technologies and Expression Analysis (LTEA) Assay for Lipase C (LIPC) using HepaRG (AID 2283514)
How it was run: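 Read-out is LIPC transcript level by TaqMan qRT-PCR, normalized to three housekeeping genes, after 48 h chemical treatment of human HepaRG liver cells. Curves span eight concentrations topping at 100 uM; activity in either direction scored relative to 0.5% DMSO.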

Measured: AC50

Sequence of Hypoxia-inducible factor 1-alpha (Homo sapiens) (Q16665 whole entry, looked up): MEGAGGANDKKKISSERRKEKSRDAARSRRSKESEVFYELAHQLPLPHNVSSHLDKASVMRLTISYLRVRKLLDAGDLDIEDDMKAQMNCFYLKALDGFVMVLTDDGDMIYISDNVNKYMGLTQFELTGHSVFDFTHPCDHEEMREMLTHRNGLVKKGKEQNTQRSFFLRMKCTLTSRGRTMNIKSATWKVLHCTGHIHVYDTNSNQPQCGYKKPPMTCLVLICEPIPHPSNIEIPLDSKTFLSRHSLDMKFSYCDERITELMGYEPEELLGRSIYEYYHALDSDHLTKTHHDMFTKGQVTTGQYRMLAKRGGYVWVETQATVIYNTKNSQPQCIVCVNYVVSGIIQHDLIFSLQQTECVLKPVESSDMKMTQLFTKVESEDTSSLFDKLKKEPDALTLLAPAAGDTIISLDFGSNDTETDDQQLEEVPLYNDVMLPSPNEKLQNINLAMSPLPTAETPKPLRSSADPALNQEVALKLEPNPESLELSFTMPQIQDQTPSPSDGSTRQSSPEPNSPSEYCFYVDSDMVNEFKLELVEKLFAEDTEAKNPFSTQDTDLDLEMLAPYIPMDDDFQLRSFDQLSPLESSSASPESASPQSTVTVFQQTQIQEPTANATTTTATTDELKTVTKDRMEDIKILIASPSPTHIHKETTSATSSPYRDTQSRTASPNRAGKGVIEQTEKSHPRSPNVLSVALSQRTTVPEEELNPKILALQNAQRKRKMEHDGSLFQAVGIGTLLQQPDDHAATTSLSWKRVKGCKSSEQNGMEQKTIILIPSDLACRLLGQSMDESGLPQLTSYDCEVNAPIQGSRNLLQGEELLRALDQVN

CCCN(CCC)c1c([N+](=O)[O-])cc(C(F)(F)F)c(N)c1[N+](=O)[O-]
active: [1] 22 µM | [2] 36.6 µM | [6] 28.6 µM | [8] 50 µM | [10] 33.3 µM | [11] 22.7 µM | [19] 50 µM
inactive: all other assays above

O=C(c1ccccc1)C1CCCCC1
not listed: [13]
inactive: all other assays above

C[C@]12CC[C@@H]3c4ccc(O)cc4C[C@@H](CCCCCCCCCS(=O)CCCC(F)(F)C(F)(F)F)[C@H]3[C@@H]1CC[C@@H]2O (some centres not stated)
active: [2] 15 µM | [3] 28.1 µM | [4] 19.9 µM | [5] 13 µM | [6] 0.0464 µM | [7] 29.8 µM | [10] 33.6 µM | HGF (gene 3082) 0.0444 µM | [12] 0.0415 µM | [14] 13.9 µM | [15] 24.3 µM | [16] 0.0883 µM | [18] 0.0859 µM | [19] 50 µM
inactive: [1] | [8] | [9] | [11] | [17]

OB(O)O
inactive: all assays above

C#CCOC(=O)[C@@H](C)Oc1ccc(Oc2ncc(Cl)cc2F)cc1
active: [1] 13.2 µM | [10] 11.7 µM
not listed: [13]
inactive: all other assays above
